Hit rate of the full screen: of about 5,600 compounds, about 3,100 (55%) were called active. Another 3% or so got no clear call; they are omitted. So high a share suggests a set chosen from earlier hits. A selection follows. A number with no mark means an inactive call.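 How the source made its calls: active means mean loss of cell viability signal at or above a set limit, and enough replicates individually reaching it; inconclusive means meets only the mean limit or only the replicate share; inactive means meets neither condition.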

This assay is described as follows: viability loss of mouse 3T3 cells – cell-based, cherry-pick, single point, set 2, cytotoxicity control, confirmation (AID 651744).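 Further: 0% = median of neutral control wells and 100% = median of positive control wells.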 To be noted: NIH/3T3 viability, CellTiter-Glo ATP luminescence, 90 h; at 24.9 µM; active compounds read high. For orientation: Cellular ATP, detected with luciferase, serves as a proxy for viable cell number.
What is called inhibition is the change of the read-out against control, counted positive when it falls. Take `C[C@H](CO)N1C[C@H](C)[C@@H](CN(C)C(=O)Nc2ccnc(N3CCOCC3)c2)OCc2ccccc2-c2ccccc2C1=O`: the inhibition was 17.3%.

Regarding `CNC[C@H]1OCCCC[C@@H](C)Oc2ccc(NS(C)(=O)=O)cc2C(=O)N([C@H](C)CO)C[C@H]1C`, the inhibition was -29.3%.

Regarding `COc1ccc(-c2ccc([C@H]3[C@H]4CN(C(=O)c5ccc6c(c5)OCO6)CCCCN4[C@H]3CO)cc2)cc1`, the inhibition is 67.5% (active).

In the case of `C[C@@H]1CN([C@H](C)CO)C(=O)c2cccc(NC(=O)c3ccc(-c4nccs4)cc3)c2O[C@@H]1CN(C)C(=O)Nc1ccc(C(F)(F)F)cc1`, the inhibition was 44% (active).

For `Cc1ccc(S(=O)(=O)Nc2ccc3c(c2)C(=O)N([C@H](C)CO)C[C@H](C)[C@H](CN(C)C(=O)Nc2ccc(F)cc2)OCCCC[C@H](C)O3)cc1`, the inhibition is 1.65%.

As for `COc1ccc(NC(=O)N(C)C[C@H]2OCCCC[C@H](C)Oc3ccc(NC(=O)Nc4ccc(C(F)(F)F)cc4)cc3C(=O)N([C@@H](C)CO)C[C@@H]2C)cc1`, the inhibition was 20.7%.

With `CC(C)CC#Cc1cnc2c(c1)C(=O)N([C@@H](C)CO)C[C@@H](C)[C@H](CN(C)C(=O)Cc1ccncc1)O2`, the inhibition was 36.6% (active).

For `C[C@@H]1CN([C@@H](C)CO)S(=O)(=O)c2ccc(-c3cccc(F)c3)cc2O[C@@H]1CN(C)S(=O)(=O)c1ccccc1`, the inhibition was 57.2% (active).

Take `O=C(c1cccnc1)N1CCCCN2[C@@H](CO)[C@H](c3ccc(C#Cc4ccccc4)cc3)[C@@H]2C1`: the inhibition was 66.5% (active).

On to `COCC(=O)N1[C@H](CO)[C@@H](c2ccc(C#Cc3ccccc3F)cc2)[C@@H]1C#N`, for which the inhibition is 19.1%.

For `C[C@@H]1CN([C@H](C)CO)C(=O)c2cc(NS(=O)(=O)c3cccs3)ccc2O[C@@H](C)CCCCO[C@@H]1CN(C)S(=O)(=O)c1ccc(Cl)cc1`, the inhibition is 2.36%.

In the case of `C[C@H]1CCCCO[C@@H](CN(C)S(=O)(=O)c2cccs2)[C@@H](C)CN([C@@H](C)CO)C(=O)c2cc(NS(=O)(=O)c3ccc(Cl)cc3)ccc2O1`, the inhibition was 11.8%.

With `COCC(=O)N1CC[C@@H]2[C@@H](CO)Nc3ccc(-c4cccc(C#N)c4)cc3[C@@H]21`, the inhibition is 5.66%.

With `C[C@@H]1CCCCO[C@H](CN(C)Cc2ccc(C(F)(F)F)cc2)[C@H](C)CN([C@H](C)CO)C(=O)c2cc(NC(=O)Nc3ccc(F)cc3)ccc2O1`, the inhibition is -19.7%.

Consider `COc1ccccc1NC(=O)N1CCCCN2[C@H](C1)[C@H](c1ccc(-c3ccccc3)cc1)[C@@H]2CO`, for which the inhibition is 14.8%.

Turning to `O=C(C1CCC1)N1CCCCN2[C@H](CO)[C@H](c3ccc(-c4ccncc4)cc3)[C@@H]2C1`, the inhibition is -9.25%.

Take `C[C@@H]1CN([C@H](C)CO)S(=O)(=O)c2ccc(-c3cccc(F)c3)cc2O[C@H]1CN(C)S(=O)(=O)c1ccc(F)cc1`: the inhibition is 60.5% (active).

For `C[C@@H]1CCCCO[C@@H](CN(C)Cc2ccccc2)[C@H](C)CN([C@H](C)CO)C(=O)c2cc(NC(=O)Nc3cccc4ccccc34)ccc2O1`, the inhibition is 105% (active).

`COc1ccc(-c2ccc3c(c2)[C@@H]2[C@@H](CCN2C(=O)Cc2ccccn2)[C@H](CO)N3C)cc1`: the inhibition was 9.06%.

Take `COc1cccc(S(=O)(=O)N2C[C@@H](O)COC[C@@H]3O[C@H](CC(=O)Nc4ccccc4)CC[C@H]32)c1`: the inhibition was 26.4%.

Consider `O=C(Nc1ccc(Cl)cc1)N[C@@H]1CC[C@@H](CCNC(=O)c2ccccc2F)O[C@H]1CO`, for which the inhibition is 4.33%.

As for `C[C@@H]1CN([C@H](C)CO)C(=O)CCCn2nncc2CO[C@@H]1CN(C)Cc1ccc(C(=O)Nc2ccccc2N)cc1`, the inhibition is 9.3%.

As to `C[C@@H]1CN([C@@H](C)CO)S(=O)(=O)c2ccc(C#Cc3ccccc3)cc2O[C@@H]1CN(C)C(=O)Nc1ccccc1`, the inhibition was 49.1% (active).

Consider `COc1ccc(CN(C)C[C@H]2Oc3ccc(NS(=O)(=O)c4ccc(Cl)cc4)cc3CC(=O)N([C@@H](C)CO)C[C@H]2C)cc1`, for which the inhibition was 36.9% (active).

On to `C[C@@H]1CCCCO[C@H](CN(C)S(=O)(=O)c2ccc(Cl)cc2)[C@H](C)CN([C@@H](C)CO)C(=O)c2cc(NS(=O)(=O)c3cccs3)ccc2O1`, for which the inhibition is -8.7%.

On to `C[C@@H]1CN([C@H](C)CO)S(=O)(=O)c2ccc(C#CC3CCCC3)cc2O[C@@H]1CN(C)Cc1cccnc1`, for which the inhibition was 104% (active).

Consider `C[C@H]1CN([C@@H](C)CO)C(=O)CCCn2cc(nn2)CO[C@H]1CN(C)C(=O)c1ccccc1`, for which the inhibition was 7.66%.

Take `O=C(Nc1ccc2c(c1)[C@@H]1C[C@H](CC(=O)N3CCOCC3)O[C@@H](CO)[C@@H]1O2)c1ccc2c(c1)OCO2`: the inhibition is 4.7%.

Take `C[C@@H]1CCCCO[C@@H](CN(C)Cc2ccc3c(c2)OCO3)[C@@H](C)CN([C@@H](C)CO)C(=O)c2cc(NC(=O)Nc3ccccc3)ccc2O1`: the inhibition was 16%.

Consider `Cc1cc(C(=O)Nc2cccc3c2O[C@@H](CN(C)Cc2ccc(C(=O)Nc4ccccc4N)cc2)[C@H](C)CN([C@@H](C)CO)C3=O)n(C)n1`, for which the inhibition is 10.2%.

On to `O=S(=O)(c1ccccc1)N1CC[C@@H]2[C@@H](CO)Nc3ccc(C#Cc4cccc(F)c4)cc3[C@@H]21`, for which the inhibition is 52.5% (active).

Consider `C[C@H](CO)N1C[C@H](C)[C@@H](CN(C)S(=O)(=O)c2ccccc2F)Oc2ncc(C#Cc3ccccc3F)cc2C1=O`, for which the inhibition is 46.5% (active).

On to `O=C(CN1CCOCC1)N1CCCCN2[C@H](CO)[C@H](c3ccc(-c4ccccc4)cc3)[C@@H]2C1`, for which the inhibition is 16.2%.

Consider `C[C@H]1CCCCO[C@H](CN(C)Cc2ccccc2)[C@@H](C)CN([C@@H](C)CO)C(=O)c2cc(NC(=O)NC3CCCCC3)ccc2O1`, for which the inhibition is 102% (active).

As for `COc1cccc(S(=O)(=O)N2CCCCN3[C@H](C2)[C@H](c2ccc(C#CC(C)C)cc2)[C@@H]3CO)c1`, the inhibition was 26.4%.

Take `C[C@@H]1CN([C@@H](C)CO)S(=O)(=O)c2ccc(C#CCN(C)C)cc2O[C@H]1CN(C)C(=O)C1CC1`: the inhibition is 15.6%.

Regarding `C[C@H](CO)N1C[C@H](C)[C@H](CN(C)C(=O)Nc2ccc(C(F)(F)F)cc2)OCCCC[C@H](C)Oc2ccc(NC(=O)C3CCCCC3)cc2C1=O`, the inhibition was -9.18%.

On to `OC[C@H]1[C@H](c2ccc(-c3cccc(F)c3)cc2)[C@@H]2CN(Cc3cncnc3)CCCCN12`, for which the inhibition was 31.7% (active).

On to `O=C(C1CCCC1)N1CCCCN2[C@@H](CO)[C@H](c3ccc(-c4cccc(F)c4)cc3)[C@@H]2C1`, for which the inhibition was 105% (active).

For the compound `C[C@@H]1CCCCO[C@H](CN(C)C(=O)Nc2cccc3ccccc23)[C@H](C)CN([C@H](C)CO)C(=O)c2cc(NS(=O)(=O)c3cccs3)ccc2O1`, the inhibition was 2.06%.

As for `OC[C@@H]1[C@H](c2ccc(C#Cc3ccccc3)cc2)[C@@H]2CN(Cc3cncnc3)CCCCN12`, the inhibition is 104% (active).

Regarding `O=C(c1ccc(F)cc1)N1CCCCN2[C@H](C1)[C@@H](c1ccc(C#CC3(O)CCCC3)cc1)[C@@H]2CO`, the inhibition was 18%.

Consider `O=C(C1CCC1)N1CCCCN2[C@H](CO)[C@H](c3ccc(-c4cccc(F)c4)cc3)[C@@H]2C1`, for which the inhibition is 1.34%.

On to `C[C@@H]1CN([C@H](C)CO)C(=O)c2cc(NC(=O)Nc3ccc(F)cc3)ccc2O[C@@H](C)CCCCO[C@@H]1CN(C)CC1CCCCC1`, for which the inhibition was 102% (active).

As for `C[C@@H]1CN([C@H](C)CO)S(=O)(=O)c2ccc(C3=CCCC3)cc2O[C@H]1CN(C)Cc1ccccc1F`, the inhibition is 106% (active).

On to `OC[C@@H]1[C@H](c2ccc(C#CC3(O)CCCC3)cc2)[C@H]2CN(Cc3cncnc3)CCCCN12`, for which the inhibition is 16.8%.

As to `C[C@@H]1CN([C@H](C)CO)C(=O)Cc2cc(NC(=O)Cc3ccccc3)ccc2O[C@H]1CN(C)Cc1ccc(Oc2ccccc2)cc1`, the inhibition was 83.1% (active).

Consider `Cc1noc(C)c1S(=O)(=O)N(C)C[C@H]1Oc2ccc(N(C)C)cc2CC(=O)N([C@H](C)CO)C[C@@H]1C`, for which the inhibition is -3.27%.

On to `O=C(NCc1ccccn1)[C@@H]1[C@@H](CO)[C@@H]2Cn3c(ccc(/C=C/c4ccccc4)c3=O)[C@H]1N2CC1CC1`, for which the inhibition was 47.4% (active).

For the compound `C[C@@H]1CN([C@@H](C)CO)S(=O)(=O)c2ccc(C#Cc3ccc(F)cc3)cc2O[C@H]1CN(C)C(=O)NC1CCCC1`, the inhibition is 90.7% (active).

In the case of `C[C@@H]1CCCCO[C@H](CN(C)Cc2ccccc2)[C@H](C)CN([C@H](C)CO)C(=O)c2cc(NS(=O)(=O)c3ccc(Cl)cc3)ccc2O1`, the inhibition was 104% (active).

As to `O=C(Nc1ccccc1F)N1CCCCN2[C@H](CO)[C@@H](c3ccc(-c4cccnc4)cc3)[C@H]2C1`, the inhibition is 14.6%.

With `OC[C@@H]1[C@H](c2ccc(C#CC3CC3)cc2)[C@@H]2CN(CCC(F)(F)F)CCCCN12`, the inhibition was 102% (active).

`C[C@@H]1CN([C@H](C)CO)C(=O)Cc2cc(NC(=O)c3ccncc3)ccc2O[C@H]1CN(C)Cc1ccc(-c2ccccc2)cc1`: the inhibition is 102% (active).

For `O=C(c1ccncc1)N1CCCCN2[C@H](CO)[C@H](c3ccc(-c4ccccc4)cc3)[C@H]2C1`, the inhibition is 5.4%.

For the origin of these results see PubChem BioAssay AID651744 (Broad Institute, 2012).
